19 compounds from ChEMBL document CHEMBL3988442, “University of Dundee, Small-Polar-MMV Screening Library” (2021) can be followed below.

The test concerns the target T1, Methionyl-tRNA synthetase, putative (Leishmania donovani (strain BPK282A1)) (UniProt E9BF75).
T1 sequence (whole entry): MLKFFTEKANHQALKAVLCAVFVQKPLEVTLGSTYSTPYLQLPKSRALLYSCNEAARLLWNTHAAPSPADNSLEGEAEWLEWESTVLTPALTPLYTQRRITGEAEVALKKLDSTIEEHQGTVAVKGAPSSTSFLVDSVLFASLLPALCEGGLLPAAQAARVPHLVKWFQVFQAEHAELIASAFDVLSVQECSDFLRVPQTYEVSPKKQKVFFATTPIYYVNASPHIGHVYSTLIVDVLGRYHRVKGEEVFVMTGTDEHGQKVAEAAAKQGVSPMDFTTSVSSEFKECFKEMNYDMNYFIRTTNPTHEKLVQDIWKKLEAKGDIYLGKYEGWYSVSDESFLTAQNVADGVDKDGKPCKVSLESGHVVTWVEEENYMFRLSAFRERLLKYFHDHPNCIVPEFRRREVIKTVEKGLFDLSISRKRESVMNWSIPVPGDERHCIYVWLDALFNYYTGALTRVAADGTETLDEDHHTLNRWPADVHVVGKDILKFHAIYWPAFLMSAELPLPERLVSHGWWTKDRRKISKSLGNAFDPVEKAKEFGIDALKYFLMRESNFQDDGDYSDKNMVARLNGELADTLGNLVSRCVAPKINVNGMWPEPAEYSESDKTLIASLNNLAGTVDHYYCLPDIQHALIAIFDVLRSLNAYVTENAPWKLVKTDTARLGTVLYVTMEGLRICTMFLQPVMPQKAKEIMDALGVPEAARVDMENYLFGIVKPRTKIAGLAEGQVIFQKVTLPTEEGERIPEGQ
The test can be described thus: Leishmania donovani Methionine tRNA synthetase (LdMetRS):v7. Dose response assay. More on the design: conc 80 nM, time 150 minutes. Type of test: functional.

As to `NCC1Cc2cc(-c3nccc(N4CCC(O)CC4)n3)cc(F)c2O1` (configuration not stated), the PXC50 (BOTTOM 4.57074024, HILLSLOPE 1.301030074, MAX_EFFECT 74.63768116, TOP 104.4144526) stood at 4.29; the PXC50 (BOTTOM 7.212229631, HILLSLOPE 1.389029539, MAX_EFFECT 78.85304659, TOP 100.0) came to 4.36; the PXC50 (BOTTOM 8.369250909, HILLSLOPE 1.751405643, MAX_EFFECT 88.77887789, TOP 100.0) was determined as 4.37.

For `Cn1ncc2c(NC3CCCCC3O)nc(Nc3ccc(F)c(F)c3)nc21` (configuration not stated), the PXC50 is, setting by setting: (BOTTOM -1.097292769, HILLSLOPE 1.183920675, MAX_EFFECT 57.48218527, TOP 58.96974935) 5.31; (BOTTOM -1.326166196, HILLSLOPE 1.398612708, MAX_EFFECT 60.37735849, TOP 61.95804926) 5.4; (BOTTOM -2.072986449, HILLSLOPE 1.170002512, MAX_EFFECT 60.08583691, TOP 62.14142479) 5.35.

Turning to `CC(C)Nc1nc(Nc2ccc(F)c(F)c2)nc2c1cnn2C`, the PXC50 by setting is: (BOTTOM 6.912856457, HILLSLOPE 1.265127605, MAX_EFFECT 60.96491228, TOP 58.85327881) 5.32; (BOTTOM 8.026516696, HILLSLOPE 1.466204418, MAX_EFFECT 55.47073791, TOP 58.34935066) 5.27; (BOTTOM 8.495247693, HILLSLOPE 1.610767227, MAX_EFFECT 62.64150943, TOP 64.37148882) 5.22.

Regarding `Cc1cnn(CC2CN(Cc3nc(C)c4ccccc4n3)CCO2)c1` (configuration not stated), the PXC50 is below 4 (MAX_EFFECT 29.53020134), below 4 (MAX_EFFECT 39.58333333) and below 4 (MAX_EFFECT 44.19410745).

Take `O=S(=O)(NCCO)c1cccnc1Nc1cccc(C(F)(F)F)c1`: the PXC50 was below 4 (MAX_EFFECT 4.933586338), below 4 (MAX_EFFECT 12.19008264) and below 4 (MAX_EFFECT 16.29955947).

Turning to `CCNc1nc(Nc2ccc(F)c(F)c2)nc2c1cnn2C`, the PXC50 was found to be 5.04 (BOTTOM 1.995747486, HILLSLOPE 0.878307732, MAX_EFFECT 82.01754386, TOP 90.74385953); 5.21 (BOTTOM -0.278671712, HILLSLOPE 0.874738485, MAX_EFFECT 76.33587786, TOP 84.21903162); 4.93 (BOTTOM -9.286701073, HILLSLOPE 0.734415983, MAX_EFFECT 80.15414258, TOP 112.1235893).

`CC1COc2ccccc2N1C(=O)CCc1cscn1` (configuration not stated) returned a PXC50 (MAX_EFFECT 3.401360544) below 4, a PXC50 (MAX_EFFECT 4.347826087) below 4 and a PXC50 (MAX_EFFECT 6.479859895) below 4.

Regarding `COc1ccccc1CN1CCC(c2nn(CCN)c3nccnc23)C1` (configuration not stated), the PXC50 by setting is: (BOTTOM 6.910506635, HILLSLOPE 2.152998005, MAX_EFFECT 63.75838926, TOP 91.48778108) 4.15; (BOTTOM -1.343168311, HILLSLOPE 1.212343279, MAX_EFFECT 59.72222222, TOP 92.89137202) 4.23; (BOTTOM -1.505582699, HILLSLOPE 1.035538343, MAX_EFFECT 55.28596187, TOP 100.0) 4.07.

For the compound `Nc1cc2c(nn1)CCN(C(=O)c1csc(-c3cccs3)n1)C2`, the PXC50 was below 4 (MAX_EFFECT 19.04761905), below 4 (MAX_EFFECT 19.56521739) and below 4 (MAX_EFFECT 20.14010508).

Take `Cn1ncc2c(NCC3CC3)nc(Nc3ccc(F)c(F)c3)nc21`: the PXC50 by setting is: (BOTTOM 0.0, HILLSLOPE 1.193695984, MAX_EFFECT 69.21119593, TOP 72.54722957) 5.02; (BOTTOM -3.303876123, HILLSLOPE 0.978123659, MAX_EFFECT 83.23699422, TOP 90.5971187) 5.12; (BOTTOM -7.642255371, HILLSLOPE 0.84165704, MAX_EFFECT 66.22807018, TOP 86.93864885) 4.93.

As for `CN(C)c1nc2c(c(N3CCc4ccccc4C3)n1)CCNC2`, the PXC50 was 4.37 (BOTTOM 4.386431105, HILLSLOPE 1.427859325, MAX_EFFECT 80.85808581, TOP 100.0); 4.28 (BOTTOM 4.719660638, HILLSLOPE 1.487233723, MAX_EFFECT 73.91304348, TOP 100.0); 4.07 (BOTTOM 4.739489756, HILLSLOPE 1.201717489, MAX_EFFECT 56.63082437, TOP 100.0).

As for `Cn1ncc2c(NCCO)nc(Nc3ccncc3)nc21`, the PXC50 by setting is: (MAX_EFFECT 4.449648712) below 4; (MAX_EFFECT 5.518763797) below 4; (MAX_EFFECT -0.37037037) below 4.

As to `COCCNc1nc(Nc2ccc(F)c(F)c2)nc2c1cnn2C`, the PXC50 reads like this: (BOTTOM 0.0, HILLSLOPE 0.788642153, MAX_EFFECT 89.69957082, TOP 101.1762058) 5.15; (BOTTOM 0.0, HILLSLOPE 0.880096509, MAX_EFFECT 92.63657957, TOP 99.00872691) 5.23; (BOTTOM -0.84748474, HILLSLOPE 0.841528212, MAX_EFFECT 93.81044487, TOP 101.2621412) 5.29.

For `CC(C)c1nc(N2CCC(N3CCCCCC3)CC2)c2cnn(C)c2n1`, the PXC50 by setting is: (BOTTOM 1.611649307, HILLSLOPE 1.510978702, MAX_EFFECT 74.4966443, TOP 100.0) 4.28; (BOTTOM 2.404981537, HILLSLOPE 1.138566115, MAX_EFFECT 78.47222222, TOP 100.0) 4.48; (BOTTOM 5.527995165, HILLSLOPE 1.337567516, MAX_EFFECT 71.57712305, TOP 100.0) 4.24.

With `O=S(=O)(NCC1CC1)c1cccnc1Nc1cccc(C(F)(F)F)c1`, the PXC50 runs as follows: (MAX_EFFECT 6.072106262) below 4; (MAX_EFFECT 13.21585903) below 4; (MAX_EFFECT 16.32231405) below 4.

With `COc1ccc(Oc2nccc3occc23)cc1CN1CCCC1`, the PXC50 runs as follows: (BOTTOM 5.268776127, HILLSLOPE 1.354854137, MAX_EFFECT 57.61821366, TOP 100.0) 4.06; (BOTTOM -7.168939731, HILLSLOPE 0.901042745, MAX_EFFECT 51.70068027, TOP 100.0) 4.08; (BOTTOM -7.793188509, HILLSLOPE 1.286586052, MAX_EFFECT 52.89855072, TOP 100.0) 4.09.

In the case of `Cn1ncc2c(N3CCC[C@H]3CO)nc(Nc3ccc(F)c(F)c3)nc21`, the PXC50 runs as follows: (BOTTOM 3.354874327, HILLSLOPE 0.975942115, MAX_EFFECT 81.27853881, TOP 88.63537555) 5.05; (BOTTOM 5.651213015, HILLSLOPE 1.001049773, MAX_EFFECT 83.58490566, TOP 90.01230887) 5.05; (BOTTOM 9.222423555, HILLSLOPE 1.183933311, MAX_EFFECT 81.21442125, TOP 84.5225205) 5.23.

Regarding `N[C@@H]1c2ccccc2C2(CCN(c3cnc4ccccc4n3)CC2)[C@H]1O`, the PXC50 by setting is: (BOTTOM 0.263751901, HILLSLOPE 1.516790173, MAX_EFFECT 51.81975737, TOP 100.0) 4.02; (BOTTOM -0.439515819, HILLSLOPE 1.13741317, MAX_EFFECT 66.44295302, TOP 100.0) 4.24; (BOTTOM -1.864115217, HILLSLOPE 1.086184415, MAX_EFFECT 68.05555556, TOP 100.0) 4.32.

Turning to `COc1cc(Nc2nc(NCCO)c3cnn(C)c3n2)cc(C(F)(F)F)c1`, the PXC50 was below 4 (MAX_EFFECT 10.13215859), below 4 (MAX_EFFECT 10.95041322) and below 4 (MAX_EFFECT 12.18568665).
